About 79,000 compounds went through this panel and 15% of them were active in at least one assay; those are over-represented in the sample as a whole. Cut-off read from the data, not from the text of the source: active = growth inhibition above about 70%; inactive = the rest.
Tests used:
[1] = NCI Yeast Anticancer Drug Screen. Data for the rad50 strain (AID 155);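 note: 0% = growth of vehicle-only cultures of the same strain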; settings: S. cerevisiae rad50 strain growth inhibition; at 50.0 µM; hits give high values
Method in brief: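 DNA repair mutant yeast, compound exposure, growth read-out; inhibition is taken relative to vehicle.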

[2] = NCI Yeast Anticancer Drug Screen. Data for the mec2-1 strain (AID 157); settings: S. cerevisiae mec2-1 strain, at 50.0 µM, hits give high values
Method in brief: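 Strain: mec2-1 (DNA repair/cell cycle alteration). Compound exposure, then growth measured; inhibition expressed relative to vehicle.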

[3] = NCI Yeast Anticancer Drug Screen. Data for the sgs1 mgt1 strain (AID 161);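 note: 0% = growth of cultures given vehicle only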; settings: S. cerevisiae sgs1 mgt1 strain, at 50.0 µM, hits give high values
Method in brief: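 Genetically altered yeast, compound exposure, growth inhibition relative to vehicle.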

[4] = NCI Yeast Anticancer Drug Screen. Data for the cln2 rad14 strain (AID 165);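 note: 0% = growth equal to vehicle treated cultures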; settings: S. cerevisiae cln2 rad14 strain, at 50.0 µM, hits give high values
Method in brief: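 Compounds are applied to the cln2 rad14 yeast strain, and growth is then compared with that of vehicle-treated cultures to give inhibition.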

[5] = NCI Yeast Anticancer Drug Screen. Data for the bub3 strain (AID 167); settings: S. cerevisiae bub3 mutant strain, at 50.0 µM, hits give high values
Method in brief: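 In this screen, a yeast mutant lacking normal mitotic checkpoint function is challenged with compound. Relative growth versus vehicle gives the inhibition value.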

[6] = NCI Yeast Anticancer Drug Screen. Data for the mlh1 rad18 strain (AID 175); settings: S. cerevisiae mlh1 rad18 strain growth inhibition; at 50.0 µM; hits give high values
Method in brief: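 Read-out is yeast growth inhibition, calculated against vehicle-only controls. The compound was applied to a strain engineered with DNA damage repair alterations.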

Measured: growth inhibition

NNc1cccc(Cl)n1
inactive: [1] 6.65% | [2] -4.7% | [3] -5.5% | [4] 17.6% | [5] -9.8% | [6] 8.05%

CC(C)NNC(N)=O
inactive: [1] -0.2% | [2] 1.7% | [3] -0.8% | [4] -8.1% | [5] 12.4% | [6] -5.65%

Clc1ccc2nc(/C=C/c3ccccc3)cnc2c1
inactive: [1] 14.6% | [2] 11.2% | [3] 13.3% | [4] 8.9% | [5] 14.1% | [6] 22.5%

O=CC1(CCc2ccccc2)NC(=O)NC1=O (configuration not stated)
inactive: [1] 5.3% | [2] 11.2% | [3] 2.55% | [4] -18.9% | [5] -0.4% | [6] 1.25%

C1=C(CN2CCCCC2)Oc2ccccc2O1
inactive: [1] 25.3% | [2] 36.9% | [3] 42.5% | [4] 46% | [5] 21.3% | [6] 34.9%

Nc1cc(Cl)cc2cc(Cl)cnc12
inactive: [1] 54.2% | [2] 54.8% | [3] 25.4% | [4] 29.1% | [5] 47.4% | [6] 39.5%

CCN1OCC(C)(C(=O)OC)C1C (configuration not stated)
inactive: [1] -13.9% | [2] -13.1% | [3] -10.7% | [4] -31% | [5] 9.9% | [6] -21.1%

Cc1ccc(S(=O)(=O)N(c2cc(C)ccc2C)c2ccccc2N)cc1
inactive: [1] 58.6% | [2] 50.9% | [3] 41.8% | [4] 49.9% | [5] 20.9% | [6] 25.2%

CCOC(=O)c1c(N2CCCC2)ncn(Cc2ccccc2)c1=S
inactive: [1] 0.7% | [2] 12.4% | [3] 3.9% | [4] -7.75% | [5] 8.3% | [6] -5%

[O-][N+](=Nc1ccc(Sc2ccccc2)cc1)c1ccc(Sc2ccccc2)cc1
inactive: [1] -4.65% | [2] 2.3% | [3] 19% | [4] -17% | [5] 21.9% | [6] 28.1%

COc1ccc(C(O)C(C)(C(=O)O)c2ccccc2)cc1 (configuration not stated)
inactive: [1] 2.95% | [2] 2.25% | [3] 4.6% | [4] -6.35% | [5] -5.05% | [6] 8.55%

CO[C@H](C)[C@@](O)(C(=O)OCC1=CCN2CCC[C@@H]12)C(C)C
inactive: [1] -2.3% | [2] -9.4% | [3] 32.4% | [4] 8.65% | [5] 4.5% | [6] 16.3%

COc1cc(C[S+]2CCCC2)c(SC)cc1C[S+]1CCCC1
inactive: [1] 25.4% | [2] 50% | [3] 40.2% | [4] 27.5% | [5] 24.1% | [6] 23.1%

CCOC(=O)C(CCCBr)(C(=O)OCC)N1C(=O)c2ccccc2C1=O
inactive: [1] 20.8% | [2] -13.3% | [3] 10.9% | [4] 18.2% | [5] 31.8% | [6] 12.6%

O=[N+]([O-])c1ccc(C2=NN(c3ccccc3)C(c3ccccc3)C2)cc1 (configuration not stated)
inactive: [1] 8% | [2] 3.1% | [3] 0.5% | [4] -5.9% | [5] 8.85% | [6] 4%

O=C(/C=C/c1ccccc1)N/N=C/c1ccncc1
inactive: [1] 5.2% | [2] 24.9% | [3] 1.6% | [4] -9.2% | [5] -0.45% | [6] 11.3%

CC(=O)ON(C(C)=O)c1ccc(C(N)=O)cc1
inactive: [1] -16.6% | [2] 6.8% | [3] -13.2% | [4] 6.25% | [5] -15.3% | [6] -71.5%

O=C(CN1C(=O)c2ccccc2C1=O)NCCO
inactive: [1] -26.8% | [2] -29.1% | [3] -11.8% | [4] -11.7% | [5] -29.1% | [6] -17.2%

COc1cc(C(=O)OC2CC3CN(CCc4c[nH]c5ccccc45)CC3CC2OC)cc(OC)c1OC (configuration not stated)
inactive: [1] 5.9% | [2] 3.25% | [3] 28.4% | [4] 32.9% | [5] 5.05% | [6] 45.7%

O=[N+]([O-])c1ccc(/C=N/Nc2cnnc(Cl)c2Cl)cc1
inactive: [1] -0.6% | [2] 1.75% | [3] -1.95% | [4] -33% | [5] 2.45% | [6] 1.65%

COc1ccc(CCN=C(C)c2cc(Cl)cc(Cl)c2O)cc1OC
inactive: [1] 31.1% | [2] 16.2% | [3] 7% | [4] 19.3% | [5] -0.4% | [6] 13.9%

CCCNC(C#N)c1ccc(C(C#N)NCCC)cc1 (configuration not stated)
inactive: [1] -4.6% | [2] -10.4% | [3] -12.6% | [4] -5.9% | [5] -23.8% | [6] -7.8%

CCOC(=O)c1c(NCc2ccccc2)n(-c2ccccc2)c(=S)n(-c2ccccc2)c1=O
inactive: [1] 17.1% | [2] -6.8% | [3] 0.6% | [4] 32.1% | [5] 14.8% | [6] 53%

CCOC(=O)N1CCCCC1
inactive: [1] -3.1% | [2] 5% | [3] 3.05% | [4] -16.1% | [5] -3.3% | [6] 5.95%

C/C(=N\NC(C)(C)C)c1sc(-c2nc(C)c(/C(C)=N/NC(C)(C)C)s2)nc1C
inactive: [1] 46.5% | [2] 3.9% | [3] -7.5% | [4] -20.6% | [5] 22.1% | [6] 21.8%

COc1ccc(-c2c3c(nc4nc(SCC(=O)c5ccc(Br)cc5)nc(N)c24)CCCC3)cc1OC
inactive: [1] 0.05% | [2] -17.2% | [3] -27.9% | [4] -0.55% | [5] -16.6% | [6] 9.65%

c1ccc(-c2nnn(-n3nnc(-c4ccccc4)n3)n2)cc1
inactive: [1] -13% | [2] 12.3% | [3] 10.9% | [4] -5.55% | [5] 1.3% | [6] 25.5%

CC(Sc1ccccc1)C(CO)(CO)[N+](=O)[O-] (configuration not stated)
inactive: [1] -15.1% | [2] 1.8% | [3] 28.4% | [4] 9.4% | [5] -14.6% | [6] 28.4%

CC1(C)N=C(c2ccccc2)SC1(C)C
inactive: [1] -13.6% | [2] -12.2% | [3] -21.8% | [4] -49.4% | [5] 1.65% | [6] -36.5%

CC(=O)Nc1ccc(S(=O)(=O)/C(=C/c2ccc(-c3ccc(Br)cc3)o2)c2ccc([N+](=O)[O-])o2)cc1
inactive: [1] 30% | [2] -7.45% | [3] -12.2% | [4] 13.7% | [5] 1.1% | [6] -8.05%

Cc1cc(C(=O)O)cc(C)c1N(C)Cc1cnc2nc(N)nc(N)c2n1
inactive: [1] 5.6% | [2] -11.8% | [3] 0.25% | [4] 20.7% | [5] 17.4% | [6] -5%

O=c1nc(-c2ccccc2)scc1-c1ccccc1
inactive: [1] -1% | [2] -10.6% | [3] 3.4% | [4] 19.1% | [5] 10% | [6] -10.1%

C=C(C)CN(Cc1ccccc1)C1CCCCCCC1
inactive: [1] -7.55% | [2] -11.3% | [3] -14.8% | [4] -5.75% | [5] 1.35% | [6] -17.6%

C/C(=N\NC(=S)Nc1ccc(S(=O)(=O)O)cc1)c1ccccn1
inactive: [1] 21.3% | [2] 18.4% | [3] 34.5% | [4] 19.1% | [5] 33.2% | [6] 50.5%

CC(=O)c1cccc(C(C)=O)n1
inactive: [1] -24.2% | [2] -36.1% | [3] -35.9% | [4] 18.1% | [5] -19.8% | [6] 9.6%

CCn1c2ccccc2c2cc(N=Nc3cc(N)ccc3N(C)C)ccc21
inactive: [1] -3.35% | [2] -7.85% | [3] -9.1% | [4] -22.3% | [5] -5.05% | [6] -4.6%

Cc1cc(=O)c2cc(Cc3ccc(N)cc3)ccc2[nH]1
inactive: [1] 8.35% | [2] -16.7% | [3] -8% | [4] 3.05% | [5] -3.45% | [6] 0.65%

O=C(CCSCCC(=O)N/N=C/c1ccccc1F)N/N=C\c1ccccc1F
inactive: [1] 22.6% | [2] 10.7% | [3] 38.1% | [4] 27.4% | [5] 24.4% | [6] 21.8%

CC12CCCCC1=C(F)C(F)(F)S2 (configuration not stated)
inactive: [1] 0.15% | [2] -17.4% | [3] 7.45% | [4] 24.6% | [5] -2.45% | [6] 17.7%

O=C1c2ccccc2C(=O)c2c(Cl)ccc(O)c21
inactive: [1] 3.15% | [2] 11.2% | [3] 3.8% | [4] 0.1% | [5] 30.4% | [6] 19.9%

CC1(CN2CCCCC2)COC(c2ccccc2)(c2ccccc2)OC1
inactive: [1] -8.1% | [2] -8.85% | [3] -13.6% | [4] -36.1% | [5] 5.75% | [6] -0.9%

O=[N+]([O-])c1ccc(-c2cc[cH-]c2)cc1.[Fe+2].c1cc[cH-]c1
inactive: [1] -4.4% | [2] 14.2% | [3] 13.8% | [4] 3.4% | [5] 17.8% | [6] -0.75%
